For six sequences, binding signal results are on record in publication PMC11006913.

Substitutions are numbered along the chain they refer to.

What all share (assay): PBM; 200 nM protein, PBS
Details in all cases: dsDNA, one strand shown

Assay [1] has as its target T1, SIX6 (Homo sapiens, UniProt O95475 114-200, L167I).
T1 sequence: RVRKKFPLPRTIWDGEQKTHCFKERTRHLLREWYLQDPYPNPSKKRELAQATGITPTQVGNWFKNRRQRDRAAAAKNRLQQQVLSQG

Assay [2] concerns the target T2, SIX6 (Homo sapiens, UniProt O95475 114-200, L143V).
T2 sequence: T1 sequence with L30V, I54L

Assay [3] deals with T3, SIX6 (Homo sapiens, UniProt O95475 114-200, H141N).
T3 sequence: T1 sequence with H28N, I54L

Assay [4] deals with T4, SIX6 (Homo sapiens, UniProt O95475 114-200, T165P).
T4 sequence: T1 sequence with T52P, I54L

Assay [5] has as its target T5, SIX6 (Homo sapiens, UniProt O95475 114-200, L167M).
T5 sequence: T1 sequence with I54M

The target of assay [6] is T6, SIX6 (Homo sapiens, UniProt O95475 114-200, L143M).
T6 sequence: T1 sequence with L30M, I54L

Assay [7] addresses T7, SIX6 (Homo sapiens, UniProt O95475 114-200, L143I).
T7 sequence: T1 sequence with L30I, I54L

In assay [8] the target is T8, SIX6 (Homo sapiens, UniProt O95475 114-200, T165G).
T8 sequence: T1 sequence with T52G, I54L

Assay [9] concerns the target T9, SIX6 (Homo sapiens, UniProt O95475 114-200, T139Q).
T9 sequence: T1 sequence with T26Q, I54L

In assay [10] the target is T10, SIX6 (Homo sapiens, UniProt O95475 114-200, T165A).
T10 sequence: T1 sequence with T52A, I54L

Assay [11] has as its target T11, SIX6 (Homo sapiens, UniProt O95475 114-200, L167V).
T11 sequence: T1 sequence with I54V

Assay [12] addresses T12, SIX6 (Homo sapiens, UniProt O95475 114-200).
T12 sequence: T1 sequence with I54L

The target of assay [13] is T13, SIX6 (Homo sapiens, UniProt O95475 114-200, T165I).
T13 sequence: T1 sequence with T52I, I54L

Turning to CATGATAC, the binding signal in assay [1] was 11.2 upbm affinity estimate (log intensity, higher = more binding, comparable within an allelic series); in [2], 10.3 upbm affinity estimate (log intensity, higher = more binding, comparable within an allelic series); in assay [3], 11.2 upbm affinity estimate (log intensity, higher = more binding, comparable within an allelic series); in assay [4] it was 9.82 upbm affinity estimate (log intensity, higher = more binding, comparable within an allelic series); in assay [5], 10.7 upbm affinity estimate (log intensity, higher = more binding, comparable within an allelic series); in assay [6], 10.9 upbm affinity estimate (log intensity, higher = more binding, comparable within an allelic series). Besides, the binding signal in assay [7] was 10.4 upbm affinity estimate (log intensity, higher = more binding, comparable within an allelic series); in assay [8] it was 11.3 upbm affinity estimate (log intensity, higher = more binding, comparable within an allelic series); in assay [9], 11.2 upbm affinity estimate (log intensity, higher = more binding, comparable within an allelic series); in [10], 11.1 upbm affinity estimate (log intensity, higher = more binding, comparable within an allelic series); in [11], 11 upbm affinity estimate (log intensity, higher = more binding, comparable within an allelic series); in assay [12], 11 upbm affinity estimate (log intensity, higher = more binding, comparable within an allelic series). In assay [13], the binding signal was 10.9 upbm affinity estimate (log intensity, higher = more binding, comparable within an allelic series).
Regarding GCCGCGGC, the binding signal in assay [1] is 9.02 upbm affinity estimate (log intensity, higher = more binding, comparable within an allelic series); in [2], 8.88 upbm affinity estimate (log intensity, higher = more binding, comparable within an allelic series); in assay [3] it was 8.98 upbm affinity estimate (log intensity, higher = more binding, comparable within an allelic series); in assay [4], 9.04 upbm affinity estimate (log intensity, higher = more binding, comparable within an allelic series); in assay [5], 8.87 upbm affinity estimate (log intensity, higher = more binding, comparable within an allelic series); in [6], 9.03 upbm affinity estimate (log intensity, higher = more binding, comparable within an allelic series). Moreover, the binding signal is 8.95 upbm affinity estimate (log intensity, higher = more binding, comparable within an allelic series) in [7]; 9.01 upbm affinity estimate (log intensity, higher = more binding, comparable within an allelic series) in assay [8]; 9.14 upbm affinity estimate (log intensity, higher = more binding, comparable within an allelic series) in assay [9]; 8.95 upbm affinity estimate (log intensity, higher = more binding, comparable within an allelic series) in assay [10]; 9.01 upbm affinity estimate (log intensity, higher = more binding, comparable within an allelic series) in assay [11]; 9 upbm affinity estimate (log intensity, higher = more binding, comparable within an allelic series) in assay [12]. Besides, in [13], the binding signal was 8.83 upbm affinity estimate (log intensity, higher = more binding, comparable within an allelic series).
For the sequence ATGATACA, the binding signal in assay [1] is 11.3 upbm affinity estimate (log intensity, higher = more binding, comparable within an allelic series); in assay [2] it was 10.5 upbm affinity estimate (log intensity, higher = more binding, comparable within an allelic series); in assay [3] it was 11.3 upbm affinity estimate (log intensity, higher = more binding, comparable within an allelic series); in [4], 9.98 upbm affinity estimate (log intensity, higher = more binding, comparable within an allelic series); in assay [5], 10.8 upbm affinity estimate (log intensity, higher = more binding, comparable within an allelic series); in assay [6] it was 11.1 upbm affinity estimate (log intensity, higher = more binding, comparable within an allelic series). Further, the binding signal in assay [7] was 10.5 upbm affinity estimate (log intensity, higher = more binding, comparable within an allelic series); in [8], 11.3 upbm affinity estimate (log intensity, higher = more binding, comparable within an allelic series); in assay [9] it was 11.2 upbm affinity estimate (log intensity, higher = more binding, comparable within an allelic series); in [10] it was 11.2 upbm affinity estimate (log intensity, higher = more binding, comparable within an allelic series); in assay [11] it was 11.1 upbm affinity estimate (log intensity, higher = more binding, comparable within an allelic series); in assay [12], 11.1 upbm affinity estimate (log intensity, higher = more binding, comparable within an allelic series). For the same sequence, the binding signal in [13] is 11.1 upbm affinity estimate (log intensity, higher = more binding, comparable within an allelic series).
As to ATATCCTA, the binding signal in [1] is 10.8 upbm affinity estimate (log intensity, higher = more binding, comparable within an allelic series); in [2], 10.2 upbm affinity estimate (log intensity, higher = more binding, comparable within an allelic series); in assay [3], 10.8 upbm affinity estimate (log intensity, higher = more binding, comparable within an allelic series); in [4], 9.8 upbm affinity estimate (log intensity, higher = more binding, comparable within an allelic series); in assay [5] it was 10.6 upbm affinity estimate (log intensity, higher = more binding, comparable within an allelic series); in assay [6] it was 10.7 upbm affinity estimate (log intensity, higher = more binding, comparable within an allelic series). The binding signal in [7] was 10.2 upbm affinity estimate (log intensity, higher = more binding, comparable within an allelic series); in [8], 10.8 upbm affinity estimate (log intensity, higher = more binding, comparable within an allelic series); in assay [9], 10.9 upbm affinity estimate (log intensity, higher = more binding, comparable within an allelic series); in [10] it was 10.7 upbm affinity estimate (log intensity, higher = more binding, comparable within an allelic series); in assay [11], 10.6 upbm affinity estimate (log intensity, higher = more binding, comparable within an allelic series); in assay [12], 10.7 upbm affinity estimate (log intensity, higher = more binding, comparable within an allelic series). Further, the binding signal in [13] was 10.7 upbm affinity estimate (log intensity, higher = more binding, comparable within an allelic series).
AGGCCCCG: the binding signal was 8.89 upbm affinity estimate (log intensity, higher = more binding, comparable within an allelic series) in assay [1]; 8.82 upbm affinity estimate (log intensity, higher = more binding, comparable within an allelic series) in [2]; 8.69 upbm affinity estimate (log intensity, higher = more binding, comparable within an allelic series) in assay [3]; 8.87 upbm affinity estimate (log intensity, higher = more binding, comparable within an allelic series) in [4]; 8.92 upbm affinity estimate (log intensity, higher = more binding, comparable within an allelic series) in [5]; 8.79 upbm affinity estimate (log intensity, higher = more binding, comparable within an allelic series) in assay [6]. Also, the binding signal in assay [7] is 8.8 upbm affinity estimate (log intensity, higher = more binding, comparable within an allelic series); in assay [8], 8.83 upbm affinity estimate (log intensity, higher = more binding, comparable within an allelic series); in assay [9], 8.79 upbm affinity estimate (log intensity, higher = more binding, comparable within an allelic series); in [10], 8.77 upbm affinity estimate (log intensity, higher = more binding, comparable within an allelic series); in assay [11], 8.67 upbm affinity estimate (log intensity, higher = more binding, comparable within an allelic series); in assay [12], 8.75 upbm affinity estimate (log intensity, higher = more binding, comparable within an allelic series). The binding signal in [13] was 8.82 upbm affinity estimate (log intensity, higher = more binding, comparable within an allelic series).
As for GATACCTA, the binding signal is 11.1 upbm affinity estimate (log intensity, higher = more binding, comparable within an allelic series) in assay [1]; 10.3 upbm affinity estimate (log intensity, higher = more binding, comparable within an allelic series) in assay [2]; 11.1 upbm affinity estimate (log intensity, higher = more binding, comparable within an allelic series) in assay [3]; 9.79 upbm affinity estimate (log intensity, higher = more binding, comparable within an allelic series) in assay [4]; 10.6 upbm affinity estimate (log intensity, higher = more binding, comparable within an allelic series) in [5]; 11.1 upbm affinity estimate (log intensity, higher = more binding, comparable within an allelic series) in assay [6]. Moreover, the binding signal in assay [7] is 10.4 upbm affinity estimate (log intensity, higher = more binding, comparable within an allelic series); in assay [8] it was 11.2 upbm affinity estimate (log intensity, higher = more binding, comparable within an allelic series); in assay [9], 11.2 upbm affinity estimate (log intensity, higher = more binding, comparable within an allelic series); in assay [10], 11.1 upbm affinity estimate (log intensity, higher = more binding, comparable within an allelic series); in assay [11], 10.9 upbm affinity estimate (log intensity, higher = more binding, comparable within an allelic series); in assay [12], 11 upbm affinity estimate (log intensity, higher = more binding, comparable within an allelic series). Also, the binding signal in [13] is 10.9 upbm affinity estimate (log intensity, higher = more binding, comparable within an allelic series).
